Compound activity as filed in PubChem BioAssay.
This is a sample that favours compounds with a hit; in the whole collection about 12% have one here.
JMJD2A Tudor inh: JMJD2A Tudor domain (human) inhibition; O75164; AlphaScreen JMJD2A-Tudor / H3K4me3 peptide binding; Potency, µM (titrated, usually from 114 µM), most hits filed as inhibitors; hit rate 4.4% among 390,000; AID 504339; note: nearly all actives have a fitted effect of over 50% in size
Target sequence (O75164 whole entry, looked up, the tested form may be a part): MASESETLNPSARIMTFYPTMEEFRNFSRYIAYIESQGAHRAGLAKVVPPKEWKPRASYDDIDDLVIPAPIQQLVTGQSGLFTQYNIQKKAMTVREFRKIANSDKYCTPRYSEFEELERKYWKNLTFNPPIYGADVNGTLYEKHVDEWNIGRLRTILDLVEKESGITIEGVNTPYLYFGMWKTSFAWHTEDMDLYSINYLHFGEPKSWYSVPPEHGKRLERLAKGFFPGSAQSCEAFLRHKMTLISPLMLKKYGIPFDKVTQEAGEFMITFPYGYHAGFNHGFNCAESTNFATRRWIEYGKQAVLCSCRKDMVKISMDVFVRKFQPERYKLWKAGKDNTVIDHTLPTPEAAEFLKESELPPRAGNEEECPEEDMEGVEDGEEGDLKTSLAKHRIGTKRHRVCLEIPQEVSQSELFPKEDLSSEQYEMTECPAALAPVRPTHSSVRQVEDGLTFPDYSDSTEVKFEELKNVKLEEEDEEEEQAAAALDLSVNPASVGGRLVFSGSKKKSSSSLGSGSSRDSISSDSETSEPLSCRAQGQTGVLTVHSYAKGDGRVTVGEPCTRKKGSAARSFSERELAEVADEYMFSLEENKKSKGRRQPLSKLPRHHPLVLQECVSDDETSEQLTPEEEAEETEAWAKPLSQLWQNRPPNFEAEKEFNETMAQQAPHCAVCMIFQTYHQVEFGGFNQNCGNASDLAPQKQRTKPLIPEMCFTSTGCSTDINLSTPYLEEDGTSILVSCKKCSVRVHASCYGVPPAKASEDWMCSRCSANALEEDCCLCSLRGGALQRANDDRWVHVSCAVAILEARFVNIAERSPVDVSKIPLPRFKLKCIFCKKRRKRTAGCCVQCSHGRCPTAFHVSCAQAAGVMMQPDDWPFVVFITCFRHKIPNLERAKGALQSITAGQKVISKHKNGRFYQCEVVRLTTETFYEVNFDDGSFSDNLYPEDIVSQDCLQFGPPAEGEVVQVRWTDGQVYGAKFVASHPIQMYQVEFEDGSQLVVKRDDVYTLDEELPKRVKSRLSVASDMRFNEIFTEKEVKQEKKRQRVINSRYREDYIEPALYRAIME
Sfp PPTase inh: inhibitors of Bacillus subtilis Sfp phosphopantetheinyl transferase; Potency, µM, usual class: inhibitors; Q9F4F7; Biochemical Sfp PPTase activity, qHTS; hit rate 3.5% among 310,000;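 note: the enzyme is Sfp with the accession as filed and its product quenches rhodamine fluorescence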
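Step 1, compound plus 15 nM Sfp-PPTase, 15 min, room temperature. Step 2, add rhodamine-CoA (5 uM) and BHQ-2-YbbR (12.5 uM). Step 3, read 525/598 nm fluorescence at 0 and 30 min.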
G9a inh: G9a (human) methyltransferase inhibition | Q96KQ7 | AID 504332 | G9a H3K9 monomethylation, AlphaScreen, 2 h | hit rate 8.8% among 350,000 | Potency, µM (titrated, usually from 102 µM), usual class: inhibitors; note: nearly all actives have a fitted effect of over 75% in size
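Quantitative HTS format: methyltransferase activity on a biotin-tagged H3K9 peptide is measured by AlphaScreen, using a rabbit anti-monomethyl-H3K9 antibody with streptavidin donor and anti-IgG acceptor beads. Final levels are 20 nM enzyme, 500 nM peptide, 20 uM SAM; 2 h RT.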
BAZ2B block: blocks human BAZ2B; Q9UIF8; AlphaScreen BAZ2B-H3K14Ac peptide displacement; Potency, µM (top dose mostly 114 µM), actives largely listed as inhibitors; hit rate 4.4% among 360,000; AID 504333; note: nearly all actives have a fitted effect of over 60% in size
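BAZ2B (50 nM) with biotin-H3(5-23)K14Ac peptide (50 nM) in PBS pH 7.4, 0.01% Tween-20, preformed 30 min, then compound 30 min at room temperature; top concentration 110uM. AlphaScreen streptavidin donor/nickel chelate acceptor beads (10 ug/mL final), 20 min dark, signal read.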
HP1b binding inh: inhibitors of HP1-beta chromodomain binding to methylated histone tails; P83916; Potency, µM (titrated, usually from 114 µM), usual class: inhibitors; hit rate 0.56% among 390,000; AlphaScreen HP1-beta / biotin-H3K9me3 peptide binding; AID 540317; note: nearly all actives have a fitted effect of over 70% in size
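AlphaScreen: HP1-beta (50 nM) preformed 30 min with biotin-H3(1-18)K9me3 peptide (50 nM) in PBS pH 7.4, 0.01% Tween-20. Compound added for 30 min at RT, then streptavidin donor/nickel chelate acceptor beads (10 ug/mL) for 30 min.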
Hits are given with their value; 0 = inactive; ? = inconclusive; - = no result given; [ ] = another dose, or the depositor's remark. Calls come from the whole dose curve; as a rule, active = well fitted curve in the direction sought with a large enough effect; inconclusive = small, poorly fitted or top-dose-only effect, or another doubt; inactive = no such curve, though single readings can be large; an effect the other way counts as inactive or inconclusive.

SMILES	JMJD2A Tudor inh	Sfp PPTase inh	G9a inh	BAZ2B block	HP1b binding inh
CCCCC(=O)NC1=C(C(=O)OC)SCC1	?	0	4.47µM	?	0
O=C(C1=C(O)C(=O)N(CCN2CCOCC2)C1c1ccc(Cl)cc1)c1cc2ccccc2o1 (stereo not drawn)	0	0	0[0.0925 µM]	0	0
O=C(/C=C/c1ccccc1Cl)c1cccnc1	0	32µM	35µM	0	0
CCN1CCN(C(=O)Cn2ncc3c([nH]c4ccccc43)c2=O)CC1	0	0	0	0	0
Cc1cc(N/N=C(/CCC(=O)O)C(=O)O)nc2ccccc12	?	50.1µM	3.16µM	?	0
CCOC(=O)c1[nH]c(C)c(C(=O)N2CCc3ccccc32)c1C	0	0	0[12.7 µM]	0	0
COc1ccc2[nH]c3c(C)c4ccncc4c(C)c3c2c1	0	15.8µM	39.8µM	?	0
CN1C(C(=O)NCc2cccs2)=CC(c2ccc(F)cc2)=NS1(=O)=O	0	0	0	0	0
CC1CN(CCOc2ccccc2C(C)C)CC(C)O1 (stereo not drawn)	22µM	?	10µM	?	?
CC(C)CC(=O)Nc1ccc(S(=O)(=O)NCc2ccco2)cc1	0	0	17.8µM	0	0
COc1cc(C(=O)N/N=C/c2ccccn2)cc(OC)c1OC	0	56µM	0	25µM	0
CC(C)Cn1c(N)c(C(=O)CSc2nc3ncc(Cl)cc3[nH]2)c(=O)n(C)c1=O	?	-	28.2µM	0	0
O=c1[nH]c2cc3c(cc2cc1CN(Cc1cccnc1)C(=S)NCc1ccco1)OCO3	0	40µM	10µM	?	0
Cc1ccnc(NC(=O)CS(=O)(=O)c2ccccc2)c1	0	0	0	0	0
Cc1cccc(N=C2NC(=O)/C(=C/c3cccs3)S2)c1	0	0	0	0	0
COc1ccc(-c2cc(-c3ccccc3)nc(SCC(=O)Nc3ncc(C)s3)c2C#N)cc1	0	0	?	0	0
Cc1ccc(C(=O)c2oc3ccccc3c2NC(=O)COc2ccccc2Cl)cc1	0	-	0	50µM	0
CN1c2ccsc2C(O)=C(C(=S)Nc2ccc(F)c(Cl)c2)S1(=O)=O	0	50.1µM	17.8µM	?	0
Cc1ccccc1/C=C/C(=O)NCC(=O)N1CCC(N(C)C2CCCCC2C)CC1 (stereo not drawn)	0	0	0	0	0
CN(C)CC(=O)N1c2ccccc2CCc2ccc(NC(=O)c3ccc(N)cc3)cc21	0	0	0[12.7 µM]	?	0
CCN(CC)CCN(C(=O)c1cc2ccccc2cc1OC)c1nc2ccc(F)cc2s1	32µM	0	40µM	?	0
Cc1ccc(OCCCSc2nc(-c3ccc(C(C)(C)C)cc3)nc3cc(=O)[nH]n23)cc1C	25µM	-	0	45µM	?
O=C1C2CCCN2C(c2ccccc2)N1c1cccc(Cl)c1 (stereo not drawn)	0	0	0	0	0
Cc1ccc(C)c(OCC(=O)Nc2ccccc2C(=O)N2CCOCC2)c1	0	0	89.1µM	0	0
COc1ccc(CNC(=O)Cn2nc(C)c3c(C)n(-c4ccc(C)cc4)nc3c2=O)cc1OC	89µM	0	-	79µM	0
SMILES	JMJD2A Tudor inh	Sfp PPTase inh	G9a inh	BAZ2B block	HP1b binding inh
COC(=O)c1ccccc1OCCCCN1CC(C)OC(C)C1 (stereo not drawn)	1.8µM	?	3.5µM	35µM	?
C#CCOCCOCCOCCNc1nc(N2CCOCC2)nc(N2CCN(C(=O)[C@H](CCC(=O)O)n3cc([C@@H](N)CCCCN)nn3)CC2)n1	0	-	-	-	0
C=CCNc1nc(Nc2cc(Cl)ccc2OC)nc(OC)n1	0	0	0	0	0
COc1cc2ccc(=O)oc2c(OC)c1OC	-	0	0[2.33 µM]	-	-
COc1ccc(Cc2noc(CN3CCNC(=O)CC3)n2)cc1OC	0	0	-	0	0
CC(C)CC(=O)NC(NC(=S)Nc1ccccc1)C(Cl)(Cl)Cl (stereo not drawn)	0	0	32µM	0	0
Cc1cccc(OCC(=O)N(C)CC(=O)Nc2cccc(F)c2)c1C	0	-	0[12.7 µM]	0	0
COC(=O)c1ccccc1NC(=S)NC(NC(=O)c1ccccc1[N+](=O)[O-])C(Cl)(Cl)Cl (stereo not drawn)	0	0	3.55µM	0	0
N#Cc1ccsc1NC(=O)CCS(=O)(=O)c1ccccc1	0	0	45µM	0	0
O=C(NC1CCCCC1)[C@@H]1CC=C[C@@H]2CCN(C3CCCCC3)C(=O)[C@@H]21	0	-	-	-	0
CCOC(=O)/C(C#N)=C1\CC2CCC1(C)C2(C)C (stereo not drawn)	0	39.8µM	3.16µM	0	?
COc1ccc(NC(=O)CN2C(=O)C3(SCC(=O)N3c3ccccc3)c3ccccc32)cc1Cl (stereo not drawn)	0	-	0	0	0
O=C(c1ccccc1F)N1CCN(Cc2ccc3c(c2)OCO3)CC1	0.89µM	0	0[0.501 µM]	45µM	40µM
CCN(CC)c1ccc(/C=C2/C(=O)ON=C2C)cc1	45µM	0	45µM	40µM	?
C#CCOCCOCCOCCNc1nc(N2CCN(C(=O)Cn3cc(CCO)nn3)CC2)nc(N2CCN(C(=O)[C@H]([C@@H](C)CC)n3cc(CCCCN)nn3)CC2)n1	0	-	-	-	0
COc1ccc(-c2cn[nH]c2-c2ccc(OCc3ccc([N+](=O)[O-])cc3)cc2O)cc1OC	?	0	0[12.7 µM]	0	0
O=C(Oc1ccc(N(C(=O)c2ccncc2)S(=O)(=O)c2ccc(F)cc2)cc1)c1ccncc1	0	0	45µM	0	0
C/C(N)=C(/C#N)C(=O)CSc1nc2ccc(C)cc2[nH]1	0	0	15.8µM	0	0
CCOc1ccccc1/C=N/NC(=O)c1c(C)nc2ccc(Br)cn12	0	0	0	0	0
Cc1[nH]c2ccc(Br)cc2c(=S)c1C/C=C/Cl	0	0	35.5µM	?	0
Cc1ccc(CNC(=O)CCS(=O)(=O)c2ccc(Br)cc2)cc1	17.8µM	0	8.91µM	?	7.08µM
O=C(CN1CCCc2ccccc21)NCc1ccccc1Cl	0	0	45µM	0	0
CCOC(=O)NC(NC(=S)Nc1ccc(OC)cc1)C(Cl)(Cl)Cl (stereo not drawn)	0	0	6.31µM	0	0
COc1cc(/C=N/NC(=O)C(Cc2c[nH]c3ccccc23)NC(=O)OCC(C)C)cc([N+](=O)[O-])c1O (stereo not drawn)	?	0	?	50µM	0
COC(=O)c1cc2oc(C)cc2n1Cc1ccc(Cl)cc1	0	-	0	?	0
SMILES	JMJD2A Tudor inh	Sfp PPTase inh	G9a inh	BAZ2B block	HP1b binding inh
CC(=O)c1c(N2CCN(C)CC2)[nH]c(-c2ccccc2)nc1=S	79µM	0	0[0.0925 µM]	?	0
O=C(COc1ccccc1)NCC(=O)Nc1ccc(S(=O)(=O)NCc2ccco2)cc1	0	0	?	0	0
CS(=O)(=O)N(CC(=O)NC1CCCCC1)Cc1ccc(Cl)cc1	0	0	0	0	0
CCCC1(c2ccccc2)NC(=O)N(CC(=O)N2CC(=O)Nc3ccccc32)C1=O (stereo not drawn)	0	-	0[12.7 µM]	0	0
CC(=O)/C(=N/Nc1ccccc1Cl)Sc1nnc(C(O)c2ccccc2)n1-c1ccccc1 (stereo not drawn)	?	0	10µM	0	0
COc1ccc(NC(=O)c2cc(S(=O)(=O)N3CCOCC3)ccc2OC)cc1	0	-	0	0	0
O=C(N/N=C/C=C/c1ccco1)c1cccnc1	0	35µM	8.9µM	0	0
COc1cc(Br)c(C2CC(=O)Nc3cc(OC)c(OC)c(OC)c32)cc1OC (stereo not drawn)	0	-	0	0	0
COc1ccc(N2C(=O)CC(S/C(N)=N/N=C/c3ccnc4ccccc34)C2=O)cc1 (stereo not drawn)	-	0	0	0	-
